Compound activity: PubChem BioAssay, National Center for Advancing Translational Sciences (NCATS)
Shiga inhibitor: inhibitors of Shiga toxin in Vero cells; inhibition, % at 38.7 µM; Vero cells, Shiga toxin protein synthesis inhibition reporter; 9.2% of 290,000 active; in the data active = inhibition mostly above about 28%, no sharp cut-off; inactive = mostly below about 43%; note: 0% is about no effect
FMDV inh: foot and mouth disease virus antiviral activity | FMDV antiviral cell-based qHTS | Potency, µM (titrated, usually from 57.9 µM), for the others: at the highest dose activity change, negative = inhibition, most hits filed as inhibitors | 1.2% of 410,000 active | AID 1159524; calls by dose curve; tested in HEK293T cells; note: read-out not given here; potency is the fitted concentration of half-maximal effect; % is set by controls: 0 for no effect and ±100 for the full control effect; nearly all actives have a fitted effect of over 45% in size
CHX counter: affects cycloheximide protein synthesis inhibition readout, counter-screen; cell reporter, cycloheximide protein synthesis inhibition counterscreen; 12% of 300,000 active; max response, %; in the data active = max response mostly above about 13%, no sharp cut-off; inactive = mostly below about 14%; note: read at 38.3 µM for the half of the compounds with a filed dose; 0% is about no effect
Sm TGR block: blocks Schistosoma mansoni thioredoxin glutathione reductase. Q962Y6. purified TGR, DTNB reduction, TNB absorbance 405 nm. Potency, µM (highest dose often 114 µM), for the others: at the top dose activity change, negative = inhibition, actives largely listed as inhibitors. 3% of 360,000 active; active = well fitted inhibition curve with a large enough effect; inconclusive = small, poorly fitted or top-dose-only effect; inactive = no such curve, though single readings can be large or run the other way; note: potency is the fitted concentration of half-maximal effect; % is set by controls: 0 for no effect and ±100 for the full control effect; nearly all actives have a fitted effect of over 60% in size
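Kinetic colorimetric format: TGR-catalysed, NADPH-driven DTNB reduction monitored via TNB absorbance. Enzyme dispensed at 20 nM; compound exposure 15 min at room temperature before reaction start.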
Numbers without * were called inactive; ? = inconclusive; . = no result given; [ ] = another dose, or the depositor's remark. Most compounds without a hit are left out; they make up all but 12% or so of the library.

SMILES | Shiga inhibitor | FMDV inh | CHX counter | Sm TGR block
COc1ccccc1C(=O)Oc1ccccc1C(=O)Nc1ccccc1 | 51.9* | 38.0% | 22.8* | -21.9%
O=C(c1ccccc1)n1ccn(-c2ccccc2)c1=S | 18.9 | -1.8% | 6.0 | -5.6%
COc1ccc(N2C(=O)[C@@H]3C[C@H]2CN3Cc2cccn2-c2ccc(Cl)cn2)c(C)c1 | . | -0.2% | . | .
CCc1ccc(S(=O)(=O)c2cn(C)c3cc(N4CCC(C)CC4)c(F)cc3c2=O)cc1 | . | -16.0% | . | -0.6%
CC1CN(CC(=O)c2ccccc2Cl)CC(C)O1 (configuration not stated) | 7.3 | 5.8% | 5.1 | 44.7µM*
c1ccn2cc(CSc3nnc4ccccn34)nc2c1 | 119.7* | . | 56.9* | -0.4%[11.4 µM]
CCOC(=O)c1c(N)sc(C(=O)Nc2ccccc2)c1C | 73.5* | 2.0% | 25.7* | 38.8%
N#CC(C#N)=C1C(=O)N(CCN2CCCCC2)c2ccccc21 | 17.3 | ? | 0.7 | -14.7%
CCOC(=O)c1cc(-c2ccccc2)sc1NC(=O)C(C)Sc1nnc(C)s1 (configuration not stated) | 38.9 | -14.9% | 10.7* | 5.0%
O=C(O)C1C2C=CC(O2)C1C(=O)Nc1ccccc1C(F)(F)F (configuration not stated) | 2.0 | -15.7% | 6.3 | 8.91µM*
c1ccc2sc(N3CN(CCN4CCOCC4)CN(c4nc5ccccc5s4)C3)nc2c1 | 17.5 | 12.1% | 8.0 | -16.3%
O=C(CSc1nnc(-c2cccs2)o1)Oc1ccc(Cl)cc1 | . | 0.7% | . | -11.8%
Oc1ccc(-c2csc(-c3ccccc3)n2)cc1O | 71.3* | 49.7% | 32.7* | -28.6%
CCOC(=O)N1CCN(C2CC(=O)N(c3ccc(F)cc3)C2=O)CC1 (configuration not stated) | 9.1 | . | -3.3 | -22.1%
Nc1c(C(=O)NCc2ccco2)c2nc3ccccc3nc2n1CCc1ccccc1F | -5.5 | ? | 12.0 | 25.1µM*
Cc1ccc(NC(=O)CCCN2C(=O)COc3ccc(C)cc32)c(C)c1 | . | -9.2% | . | 2.4%
CC(=O)N1CCN(C(=O)CCc2nnc(CCCCc3ccccc3)o2)CC1 | -13.7 | 2.3% | -3.6 | 44.7µM*
COc1ccc(S(=O)(=O)N(CC(=O)Nc2cccc(C(F)(F)F)c2)c2ccc(C)cc2)cc1 | . | -16.4% | . | 2.3%
COc1ccc(NC(=O)CN2C(=O)C(C)(C)c3ccccc32)cc1Cl | . | ? | . | 49.9%
C[n+]1cn(CC(O)COCc2ccccc2)c2ccccc21 (configuration not stated) | -11.3 | -6.8% | -1.3 | 3.7%
C/C(CC(=O)Nc1ccc2c(c1)OCCO2)=N\NC(=O)COc1ccccc1 | 14.5 | 27.8% | 10.1 | -19.5%
CC1CCN(C(=O)c2cc(-c3ccc(Br)cc3)on2)CC1 | . | 71.6% | . | 0.1%
Cc1c(O)ccc(C(=O)CN2CCN(c3ccccc3F)CC2)c1O | 20.5 | -3.4% | 11.2 | -29.2%
Cc1ccc(-c2cc(Cc3ccc(F)cc3)c(=O)[nH]n2)cc1 | 29.4 | -6.2% | 19.6* | 2.5%
Cc1ccc(OCC(=O)OC2=C(C(=O)c3ccccc3)N(C)S(=O)(=O)c3ccccc32)cc1 | . | -4.8% | . | 31.6µM*
SMILES | Shiga inhibitor | FMDV inh | CHX counter | Sm TGR block
Cc1ccc(OCCSc2nc3ccccc3n2CCC(=O)O)cc1C | . | -9.0% | . | ?
CCc1nnc2c(Nc3ccc(Br)c(C)c3)nc3ccccc3n12 | . | -0.7% | . | 5.3%
CCCCCCn1c(N)c(C(=O)NCCN2CCOCC2)c2nc3ccccc3nc21 | -4.5 | 11.2µM* | -3.1 | ?
CCOc1ccc(NC(=O)CN2C(=O)NC(CCSC)C2=O)cc1 (configuration not stated) | -14.9 | -3.2% | -3.0 | -8.3%
COc1ccc(Cn2nnnc2C(C(C)C)N2CCN(c3ccccc3OC)CC2)cc1 (configuration not stated) | -6.2 | 25.1µM* | 7.7 | 8.2%
CCOC(=O)CNC(=O)Cc1ccc(OC)cc1 | 20.5 | -18.0% | 13.0* | 15.1%
CCc1ccc(CN(Cc2cn[nH]c2-c2ccc(OC)cc2)C(=O)Nc2cc(Cl)ccc2OC)cc1 | . | ? | . | -0.7%
COC1(OC)C(/C=C/c2ccc(Cl)cc2)C(C#N)(C#N)C1(OC)OC (configuration not stated) | 40.6* | ? | 19.3* | -27.6%
COc1cc(C(F)(F)F)ccc1C(=O)NCCc1ccco1 | 80.1* | 62.2% | 68.2* | -31.3%
CC(=O)Oc1cc2c(C(=O)NCc3ccncc3)c(C)oc2c2ccccc12 | 13.4 | -6.3% | 8.6* | -0.8%
CCS(=O)(=O)NCc1c(C)ncc2c1CCN(C(=O)c1csc(-c3cccs3)n1)C2 | . | -7.2% | . | .
C/C(N)=C(/C#N)C(=O)CSc1cc(Cl)ccc1Cl | 4.8 | -2.3% | -1.4 | -1.8%
CSc1nc2sc(-c3ccccc3)cc2c(=O)n1N | 48.2 | -5.8% | 22.0* | -5.6%
O=C(c1cc(-c2ccc(Br)cc2)on1)N1CCCCCC1 | 80.0* | 26.0% | 35.0* | -1.7%
Cc1ccc(N2CCN(c3nc4ccc(C)cc4n4nnnc34)CC2)c(C)c1 | . | -4.2% | . | 7.8%
C#CCn1cc(Cl)cc(C(=O)Nc2ccccc2)c1=O | 2.5 | 14.6% | 17.3* | -3.6%
O=C(/C=C/c1cccc([N+](=O)[O-])c1)N1CCN(S(=O)(=O)c2cccs2)CC1 | -7.3 | ? | -4.2 | -0.8%
Cc1ccccc1NC(=O)CSc1nc2ccc(NC(=O)c3ccco3)cc2s1 | . | ? | . | -4.3%
Nc1ccc2nc(-c3ccccn3)[nH]c2c1 | 53.3* | -15.4% | 28.6* | 0.6%
COc1ccc2oc(=O)c(C(=O)NCc3ccco3)cc2c1 | 85.2* | 3.0% | 25.4* | .
CCCCSc1nc(CCC)cc(=O)[nH]1 | -15.9 | -3.3% | 10.2 | -11.2%
Cc1cc(NC(=O)c2cccs2)ncc1NC(=O)C(C)C | 39.1* | 30.1% | 38.3* | 0.5%
O=C(Nc1ccc(C(=O)O)cc1)/C(=C\c1ccc2c(c1)OCO2)NC(=O)c1ccc(Br)cc1 | -5.0 | -12.1% | 38.7* | .
CS(=O)(=O)NN1C(=O)c2ccccc2NC1c1ccccc1 (configuration not stated) | 33.6* | -11.3% | 24.9* | -2.0%
CCN(CC)CCN(C(=O)c1ccco1)c1nc2c(C)cccc2s1 | . | 18.5% | . | 0.1%
SMILES | Shiga inhibitor | FMDV inh | CHX counter | Sm TGR block
O=C(O)c1c(Sc2ccccc2)c2cc(Cl)ccc2n1Cc1ccc(Cl)cc1 | . | -23.5% | . | .
Cc1ccc(C(=O)CSc2nnc(-c3ccco3)o2)o1 | 55.6* | 64.5% | 39.6* | -10.5%
CCOC(=O)n1ccc(C(=O)Nc2ccccc2F)n1 | 36.8 | 3.9% | 5.3 | 20.6%
COc1cc(C=O)ccc1OCc1ccc(Cl)nc1 | 66.1* | 5.1% | 40.9* | 15.8%
O=C(O)c1csc(-c2ccccc2)n1 | -5.4 | 9.6% | 0.4 | 5.0%
CCc1c(C)nc(SCC(=O)NNC(=O)c2ccco2)[nH]c1=O | 39.5* | -22.9% | 29.8* | 10.9%
CS(=O)(=O)N1N=C(c2ccco2)CC1c1ccco1 (configuration not stated) | 8.7 | 11.7% | 1.8 | 20µM*
CC(=O)c1ccc(NC(=O)NCCc2c[nH]c3ccccc23)cc1 | . | 10.1% | . | -1.3%
